The full list was thinned out, with hits kept by preference.
mHTT CaM bind: disrupts binding of mutant huntingtin to calmodulin; inhibition, % at 15 µM; 3.6% of 190,000 active; AID 1671202; AlphaScreen His-mHTT/GST-CaM binding, luminescence; P42858;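 also: 0% = both proteins with DMSO and 100% = one protein alone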
Pf apPOL block: Pf-apPOL DNA polymerase inhibition; Recombinant Pf-apPOL, molecular beacon fluorescence, 1.5 h; inhibition, % at 10 µM; 0.25% of 210,000 active
* hit, by the source's call; ! = not confirmed by another sample. Rule as the data show it: active = inhibition above about 50%; inactive = the rest.

COc1ccc(S(=O)(=O)n2c([N+](=O)[O-])cnc2C)cc1OC was read as mHTT CaM bind 2 and Pf apPOL block -4.
O=C(NCCO)C(=O)Nc1nc(-c2ccccc2)cs1 was read as mHTT CaM bind -4 and Pf apPOL block 11.
Screening CCOC(=O)C(N=Nc1ccccc1Cl)=C(O)CSc1ccc(Cl)cc1 returned Pf apPOL block 5.
Screening O=C1C(=Cc2cccc(F)c2)Oc2c1ccc1c2CN(CC2CCCO2)CO1 (centres undefined) returned mHTT CaM bind 14 and Pf apPOL block 0.
`COc1ccc(OCC(=O)N2CCC(n3nc(-c4ccsc4)ccc3=O)CC2)cc1` gave mHTT CaM bind 88* and Pf apPOL block -2.
Screening Cc1ccc(-n2sc(=O)n(Cc3ccc(F)cc3)c2=O)cc1 returned Pf apPOL block 2.
For O=C(CSc1cn(Cc2ccc(Cl)cc2)c2ccccc12)NCc1ccco1 the results were mHTT CaM bind 54* and Pf apPOL block -2.
For Cc1sc2ncn(CC(=O)N3CCC(C#N)CC3)c(=O)c2c1S(=O)(=O)N1CCC(C)CC1 the results were mHTT CaM bind 13 and Pf apPOL block -3.
For COc1ccccc1N1CCN(C(=O)COc2cc(C)c(Br)c(C)c2)CC1 the results were mHTT CaM bind 56* and Pf apPOL block -5.
`COc1ccc(C2C3=C(CCCC3=O)Nc3nc(-c4ccccc4)nn32)cc1OC` (centres undefined) gave mHTT CaM bind 76* and Pf apPOL block 0.
O=C(Cn1nc2c(c1NC(=O)c1c[nH]c3ccccc13)CSC2)NCCc1ccccc1 was read as mHTT CaM bind 93* and Pf apPOL block 0.
Screening O=C(O)c1ccnc(-c2cc(C(=O)O)ccn2)c1 returned Pf apPOL block -23.
Screening O=C(O)CN1C(=O)C(=Cc2ccc(-c3cccc4c3C(=O)c3ccccc3C4=O)o2)SC1=S returned mHTT CaM bind 39 and Pf apPOL block 95*.
`Cc1ccc(-c2nc(N)n[nH]2)cc1` gave mHTT CaM bind 0 and Pf apPOL block -3.
For O=C1OC(c2cccs2)=N/C1=C/c1cccc(I)c1 the results were mHTT CaM bind 0 and Pf apPOL block 4.
`CC(C)n1c2ccc(Br)cc2c2nc3ccccc3nc21` gave mHTT CaM bind -5 and Pf apPOL block 82*.
For O=[N+]([O-])c1c(Nc2ccccc2O)ncnc1Nc1ccccc1O the results were mHTT CaM bind 69* and Pf apPOL block -2.
COc1cccc2cc(-c3cc(=O)oc4cc(C)c(OC(=O)C5CC5)cc34)oc12 was read as mHTT CaM bind -2 and Pf apPOL block 2.
`O=C1C(=Cc2ccc(-c3ccccc3[N+](=O)[O-])o2)C(=O)c2ccccc21` gave mHTT CaM bind 6 and Pf apPOL block -3.
`O=C(NCCOc1ccc2nnc(-c3ccc(F)cc3)n2n1)c1cc(-c2ccco2)[nH]n1` gave mHTT CaM bind -6 and Pf apPOL block 64*.
CC(C)(C)NS(=O)(=O)c1ccc(NC(=O)c2ccccc2F)cc1 was read as mHTT CaM bind -5 and Pf apPOL block -9.
`Cc1nn(Cc2ccc(Cl)cc2)c(C)c1NC(=O)c1noc2c1CCCC2` gave mHTT CaM bind 96* and Pf apPOL block -2.
`Cc1ccc(N=Cc2cc(Br)cc(Cl)c2O)c(O)c1` gave mHTT CaM bind 38 and Pf apPOL block 1.
Screening COc1ccccc1C(CCN(Cc1ccccc1)C(C)=O)c1ccc2c(c1)OCO2 (centres undefined) returned mHTT CaM bind 99* and Pf apPOL block -4.
For COCc1noc(C2CCCCN2C(=O)Cc2cccs2)n1 (centres undefined) the results were mHTT CaM bind 8 and Pf apPOL block 4.
O=C1/C(=C/c2cc([N+](=O)[O-])ccc2O)Sc2ccccc21 was read as mHTT CaM bind 73* and Pf apPOL block -8.
For O=C(NCCOc1ccc2c(c1)OCO2)c1ccccc1Cl the results were mHTT CaM bind -11 and Pf apPOL block -8.
`Cc1cccc(C)c1NC(=O)CSc1nc2ccccc2o1` gave mHTT CaM bind 0 and Pf apPOL block -2.
For Cc1ccc(C)c(NC(=O)N2CC3CCCN3c3ccccc32)c1 (centres undefined) the results were mHTT CaM bind 47 and Pf apPOL block -5.
`Cc1ccc2nc(Cl)cc(C)c2c1` gave mHTT CaM bind -4.
Screening CC(=O)c1ccc(NS(=O)(=O)c2ccc3[nH]c4c(c3c2)CCCCC4)cc1 returned mHTT CaM bind 70* and Pf apPOL block -1.
`CCNC(=O)c1ccc2c(c1)CCN2C(=O)CC` gave mHTT CaM bind 0 and Pf apPOL block -4.
Screening O=C(COc1ccc(F)cc1)N1CCCC2(C1)Nc1ccccc1NC2=NC1CCCC1 (centres undefined) returned mHTT CaM bind 86* and Pf apPOL block -4.
`c1nc(NCCN2CCOCC2)c2sc3nc(N4CCOCC4)c4c(c3c2n1)CCCC4` gave mHTT CaM bind 55* and Pf apPOL block 0.
CNC(=O)COc1ccc(Nc2nnc(-c3ccc(C)cc3)c3ccccc23)cc1 was read as mHTT CaM bind 67*! and Pf apPOL block 0.
`COc1cc(CN2CCCCCC2)cc([N+](=O)[O-])c1O` gave mHTT CaM bind 0 and Pf apPOL block -5.
For CC(C)CNC(=O)N1CCN(Cc2nc3cccnc3n2-c2cccc(F)c2)CC1 the results were mHTT CaM bind -3 and Pf apPOL block 1.
Screening Cc1ccc(N2CC(C(=O)NCc3ccccc3)CC2=O)cc1 (centres undefined) returned mHTT CaM bind -8 and Pf apPOL block -6.
`O=C(O)C1CCN(S(=O)(=O)N2CCCCCC2)CC1` gave mHTT CaM bind -5 and Pf apPOL block 27.
For O=S(=O)(Nc1cccn2ncnc12)c1ccc(Cl)cc1 the results were mHTT CaM bind -8 and Pf apPOL block 3.
For Cc1cc(C)nc(Nc2nc(C(=O)NCCOc3ccc(F)cc3)cs2)n1 the results were mHTT CaM bind 91* and Pf apPOL block -38.
CCC(=O)N1CCc2cc(Br)cc(S(=O)(=O)N3CCN(CC)CC3)c21 was read as mHTT CaM bind -3 and Pf apPOL block -12.
Screening Cc1c(Cl)cccc1NC(=O)CCN1CCCC1 returned mHTT CaM bind -5 and Pf apPOL block -11.
`CC(=O)Nc1ccc(Nc2nc(-c3ccccn3)cs2)cc1` gave mHTT CaM bind 92* and Pf apPOL block -7.
For O=C1C2C(c3ccccc3)CC=CC2[C@H](c2ccc(C(F)(F)F)cc2)N1Cc1ccccc1 (some centres undefined) the results were mHTT CaM bind 20 and Pf apPOL block -3.

Compound activity from PubChem.
